# In the library only some 2.9% were active in any assay of this set; here they are far more common.
# D3 ag = activates the human D3 dopamine receptor. D3R DiscoveRx beta-arrestin cells, luminescence, 90 min. max activation, %. AID 652048. P35462. actives 0.58% (n = 410,000); in the data active means max activation above about 30%; further: 0% is about no effect
# Target sequence (P35462 whole entry, looked up): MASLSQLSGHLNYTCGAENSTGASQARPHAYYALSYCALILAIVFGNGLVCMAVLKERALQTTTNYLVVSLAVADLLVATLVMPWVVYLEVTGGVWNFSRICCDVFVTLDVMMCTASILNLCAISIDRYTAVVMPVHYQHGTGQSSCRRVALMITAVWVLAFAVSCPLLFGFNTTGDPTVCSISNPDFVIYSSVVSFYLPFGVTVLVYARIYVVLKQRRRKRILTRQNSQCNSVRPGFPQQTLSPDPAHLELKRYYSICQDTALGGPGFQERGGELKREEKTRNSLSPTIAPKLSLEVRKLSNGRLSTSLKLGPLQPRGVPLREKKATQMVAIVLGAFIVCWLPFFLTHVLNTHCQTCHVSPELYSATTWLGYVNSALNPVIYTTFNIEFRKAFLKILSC
#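 Agonist-mode cell screen: cells plated at 1500/well and incubated overnight at 37 °C, then exposed to library compounds for 90 min at 37 °C. Detection reagent was added for 30–60 min at room temperature, and luminescence was read.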
# D3 antag = blocks the human D3 dopamine receptor; max response, negative = inhibition, %; P35462; D3R cells, DiscoveRx beta-arrestin luminescence, antagonist mode; active compounds read low; actives 2.5% (n = 360,000); AID 652054; in the data active means max response below about -50%; inconclusive means no clear call, values can overlap the other calls; further: on the % scale 0 is the no-effect control and ±100 the full control effect
#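 Cells expressing the human receptor were seeded at 1500 cells/well, incubated overnight at 37 degrees C in 5% CO2, then exposed to library compounds with dopamine controls for 90 minutes at 37 degrees C before luminescent detection.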
# Mm-Cpn inhibitor = M. maripaludis TRiC chaperonin inhibition; purified Mm-Cpn ATPase, ADP Transcreener TR-FRET; Potency, µM (top dose mostly 76.9 µM), without a hit: at the top dose activity, negative = inhibition, hits mostly inhibitors; actives 0.031% (n = 330,000); active means well fitted inhibition curve with a large enough effect; inconclusive means small, poorly fitted or top-dose-only effect; further: potency means the concentration at half of the fitted maximal effect; on the % scale 0 is the no-effect control and ±100 the full control effect; nearly all actives have a fitted effect of over 80% in size
#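 ATP (10 uM final) was added to archaeal chaperonin (25 nM final) after 10 min exposure to test compound at 37°C; after 30 min further incubation, ADP was detected by competitive TR-FRET.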
# Rango-impB inh = prevents formation of the Rango-importin beta complex; Q14974; Rango CFP/YFP FRET sensor + importin beta, 45 min; Potency, µM (highest dose often 92.2 µM), without a hit: at the top dose inhibition of complex formation; actives 0.031% (n = 340,000); AID 540263;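 further: potency means the concentration at half of the fitted maximal effect; 0% = DMSO wells and 100% = buffer wells lacking importin beta; nearly all actives have a fitted effect of over 15% in size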
#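 FRET biosensor Rango (snurportin 1 IBB between N-terminal EYFP and C-terminal Cerulean), 50 nM in PBS/1 mM DTT/0.02% Tween-20/0.1% BSA, preincubated 5 min RT with compound; 0.125 microM importin beta added, 45 min RT, CFP/YFP FRET ratio read.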
# Rango release inh = inhibitors of RanGTP-induced Rango-importin beta complex dissociation | O95149+P62826 | Biochemical FRET Rango-importin beta, RanGTP-induced dissociation | AID 540253 | Potency, µM (titrated, usually from 46.1 µM), without a hit: at the top dose activity change, negative = inhibition | actives 0.071% (n = 340,000); further: potency means the concentration at half of the fitted maximal effect; % of control where 0% means no effect; nearly all actives have a fitted effect of over 45% in size
#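 Recombinant Rango FRET biosensor (EYFP–snurportin 1 IBB–cerulean CFP10) at 0.1 uM premixed with 0.25 uM importin beta in PBS, 1 mM DTT, 0.02% Tween-20, 0.1% BSA. Compound added 5 min; RanGTP-RCC1 (0.6 uM Ran, 2 mM GTP, 0.2 uM RCC1) then triggers release, read at 45 min.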
# PTAP TSG101 blk = blocks PTAP/TSG101 interaction to inhibit HIV-1 budding; 340,000 tested, under 10 active; Potency, µM (highest dose often 115 µM), inactives show top-dose activity change, negative = inhibition, hits mostly inhibitors; AID 493005; Fluorescence polarization, FITC-PTAP peptide / Tsg101 binding; active means well fitted inhibition curve with a large enough effect in the main read-out, with a control signal flat, not every such curve was filed as active; inconclusive means small, poorly fitted or top-dose-only effect, or effect the other way, or a change in a side signal; inactive means no such curve, though single readings can be large or run the other way; further: potency means the concentration at half of the fitted maximal effect; % of control where 0% means no effect
#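 Fluorescence anisotropy tracks displacement of a FITC-tagged PTAP peptide (50 nM) from the Tsg101 binding domain (10 uM), following a 20 min room-temperature incubation at pH 7.5.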
# * = called active by the depositor; ? = inconclusive; . = not tested or not shown. Unless noted, the call rests on the fitted dose curve.
SMILES,D3 ag,D3 antag,Mm-Cpn inhibitor,Rango-impB inh,Rango release inh,PTAP TSG101 blk
COc1ccc([C@H]2CC(=O)C=C(c3cc(C)ccc3OC)C2)cc1,-8.9,-58.3*,-1.1%,-1.7%,-0.6%,-0.3%
Cc1cc(F)ccc1S(=O)(=O)NCC(c1ccco1)S(=O)(=O)c1cccs1 (stereo unspecified),-3.3,.,.,.,.,.
CCOc1ccc2nc(N(CCCN(C)C)C(=O)c3ccc(S(=O)(=O)N4CCc5ccccc5C4)cc3)sc2c1,1.0,-1.0,?,-0.4%,0.3%,0.3%
COc1ccc(CCNC(=O)c2cc(-c3ccco3)on2)cc1OC,11.0,11.9,1.6%,-0.3%,3.8%,-1.9%
O=C(c1ccco1)N1CCN(CCCCN2C(=O)c3ccccc3C2=O)CC1,57.1*,-9.9,0.6%,6.1%,2.8%,-0.6%
CN1CCN(c2ccc(CNC(=O)c3ccc(-c4ccc(F)c(F)c4)c4ccoc34)cc2)CC1,-12.6,-66.5*,.,.,.,.
CC(C(=O)c1ccc(-c2ccccc2)cc1)[n+]1cccc(NC(=O)c2ccccc2)c1 (stereo unspecified),-2.3,5.6,3.8%,-0.3%,0.9%,-1.8%
O=C(C1CCCCC1)N(Cc1ccccc1)c1ccccn1,1.0,4.6,-0.1%,-2.6%,-19.5%,-0.4%
CC(C)c1ccc(Nc2nc(N3CCOCC3)nc(N3CCOCC3)n2)cc1,-10.2,-73.6*,.,.,.,.
Cc1cc2nc(N3C(=O)CNC3=S)sc2cc1C,-10.9,-66.9*,-0.8%,0.6%,7.5%,0.1%
O=c1oc(/C=C/c2ccc([N+](=O)[O-])s2)nc2ccccc12,-4.8,-10.3,0.4%,?,9.2µM*,-7.8%
C#CCOCCOCCOCCNc1nc(N2CCN(C(=O)[C@H]([C@@H](C)CC)n3cc(CCCCN)nn3)CC2)nc(N2CCN(C(=O)[C@H](CCCCN)n3cc(CC(C)O)nn3)CC2)n1 (stereo partly specified),-5.0,-17.8,1.4%,-5.1%,18.6%,-5.1%
S=c1[nH]nc(-c2ccccn2)n1/N=C/c1ccc(Cl)c(Cl)c1,-12.8,-15.2,0.5%,-1.1%,31.5%,-3.7%
CCOC(=O)C1C(=O)OC(C)(C)C1C(C)C(=O)c1ccccc1 (stereo unspecified),-2.0,-16.0,1.4%,5.8%,3.5%,-9.0%
COc1ccc(Cl)cc1Cn1c(C)c(C(=O)NCc2cccc(C(F)(F)F)c2)sc1=O,-3.9,-59.7*,.,.,.,.
CC1(C)CC(=O)C(C=Nc2cccnc2/N=C/C2=C(O)CC(C)(C)CC2=O)=C(O)C1,-46.3,-143.1*,-0.7%,?,-29.5%,-4.7%
Cc1ccc(S(=O)(=O)NNc2nc3ccccc3nc2C(F)(F)F)cc1,0.5,-54.5*,-1.4%,0.2%,1.0%,-4.5%
COc1ccc(NC(=O)c2ccc3c(c2)CCN3S(C)(=O)=O)cc1,4.7,-1.6,.,.,.,.
COc1ccc(C(CNC(=O)C(C)Oc2ccc(Br)cc2)N2CCCC2)cc1 (stereo unspecified),-23.3,-81.2*,2.1%,-4.0%,-6.9%,0.1%
O=P(c1ccccc1)(c1ccccc1)C(c1ccco1)N1CCOCC1 (stereo unspecified),-28.4,-61.3*,3.4%,0.3%,5.4%,1.1%
CC(C(=O)c1ccccc1)[n+]1cccc(Br)c1 (stereo unspecified),-5.4,-71.4*,1.4%,-3.7%,-21.2%,-1.6%
COc1ccc(-c2noc(-c3ccc(NCc4ccc(C)cc4)c([N+](=O)[O-])c3)n2)cc1OC,3.3,.,.,.,.,.
CCc1ccc(S(=O)(=O)/N=C2/C=C(Sc3ncn[nH]3)C(=O)c3ccccc32)cc1,-7.4,-80.4*,-0.7%,-1.0%,4.0%,-3.7%
O=[N+]([O-])c1ccc(NC2CCN(Cc3ccccc3)CC2)c([N+](=O)[O-])c1,-3.8,-62.0*,-4.3%,-5.4%,13.4%,-1.1%
C=CCn1c(CCCNC(=O)C(C)(C)C)nc2ccccc21,5.1,1.0,-3.3%,1.2%,20.4%,-0.5%
CCCCNC(=O)NNC(=O)C1CC1(c1ccccc1)c1ccccc1 (stereo unspecified),0.2,1.2,?,-2.4%,1.7%,-0.7%
COc1ccc(/C=C/C(=O)OCC(=O)c2ccccc2F)cc1,-3.3,6.2,-2.4%,2.4%,4.6%,-1.6%
COc1ccc(N2CC(C)Cn3c2nc2c3c(=O)n(CCN3CCOCC3)c(=O)n2C)cc1 (stereo unspecified),6.6,6.1,0.1%,-2.3%,2.4%,-2.0%
CCCCCCNCc1cccc(Br)c1,-31.5,-81.4*,1.5%,-6.2%,2.8%,-13.8%
C/C(=C\C(=O)c1ccccc1)Nc1ccc(Cl)c(Br)c1,3.8,-55.1*,.,1.8%,-11.4%,-1.3%
